From PubChem BioAssay AID1159580 (chemical genetic matrix, 2015)
Hit rate of the full screen: of about 5,500 compounds, about 2,000 (36%) were called active. Inconclusive results (about 18%) are left out. Cut-off read from the data, not from the text of the source: active = normalized growth mostly below about 0.91 (no sharp cut-off); inconclusive = no clear call, values can overlap the other calls; inactive = mostly above about 0.92. This is one part of the list.

Assay: chemical genetic growth profiling, strain panel (AID 1159580);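 note: tested at 20 µM; growth read once vehicle control cultures reached saturation at 30 °C; 1 = growth at the plate median or of vehicle wells; lower values mean less growth of the strain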
Settings: growth OD

Measured: normalized growth

CC1=C(/C=C/C(C)=C/C=C/C(C)=C/C=C/C=C(C)/C=C/C=C(C)/C=C/C23OC2(C)CC(O)CC3(C)C)C(C)(C)CC(O)C1 (configuration not stated)
inactive: S. cerevisiae deletion strains, locus YBR021W, strain FUR4, stronger effect = lower value 1 | S. cerevisiae deletion strains, locus YBR229C, strain ROT2, stronger effect = lower value 1.01 | S. cerevisiae deletion strains, locus YCL029C, strain bik1, stronger effect = lower value 1.02 | S. cerevisiae deletion strains, locus YDL035C, strain GPR1, stronger effect = lower value 1.01 | S. cerevisiae deletion strains, locus YDL074C, strain BRE1, stronger effect = lower value 1.03 | S. cerevisiae deletion strains, locus YDL101C, strain DUN1, stronger effect = lower value 1.01 | S. cerevisiae deletion strains, locus YDL185W, strain tfp1, stronger effect = lower value 1 | S. cerevisiae deletion strains, locus YDL192W, strain arf1, stronger effect = lower value 1 | S. cerevisiae deletion strains, locus YDR101C, strain arx1, stronger effect = lower value 1.01 | S. cerevisiae deletion strains, locus YDR162C, strain NBP2, stronger effect = lower value 0.997 | S. cerevisiae deletion strains, locus YDR318W, strain mcm21, stronger effect = lower value 1.01 | S. cerevisiae deletion strains, locus YDR388W, stronger effect = lower value 1.01 | S. cerevisiae deletion strains, locus YDR502C, strain sam2, stronger effect = lower value 1.02 | S. cerevisiae deletion strains, locus YEL061C, strain CIN8, stronger effect = lower value 1.01 | S. cerevisiae deletion strains, locus YER110C, stronger effect = lower value 1.02 | S. cerevisiae deletion strains, locus YER155C, strain BEM2, stronger effect = lower value 1.01 | S. cerevisiae deletion strains, locus YER167W, strain BCK2, stronger effect = lower value 1.02 | S. cerevisiae deletion strains, locus YGL078C, strain dbp3, stronger effect = lower value 0.995 | S. cerevisiae deletion strains, locus YGL086W, strain mad1, stronger effect = lower value 1.05 | S. cerevisiae deletion strains, locus YGL248W, strain PDE1, stronger effect = lower value 1 | S. cerevisiae deletion strains, locus YGR135W, strain pre9, stronger effect = lower value 0.982 | S. cerevisiae deletion strains, locus YGR252W, strain gcn5, stronger effect = lower value 0.987 | S. cerevisiae deletion strains, locus YHR030C, strain SLT2, stronger effect = lower value 1.01 | S. cerevisiae deletion strains, locus YHR079C, strain IRE1 (second series), stronger effect = lower value 1 | S. cerevisiae deletion strains, locus YHR094C, strain hxt1, stronger effect = lower value 1.01 | S. cerevisiae deletion strains, locus YHR129C, strain ARP1, stronger effect = lower value 1.02 | S. cerevisiae deletion strains, locus YHR200W, strain rpn10, stronger effect = lower value 1.01 | S. cerevisiae deletion strains, locus YIL066C, strain RNR3, stronger effect = lower value 1.01 | S. cerevisiae deletion strains, locus YIL073C, strain SPO22, stronger effect = lower value 1.1 | S. cerevisiae deletion strains, locus YIL125W, strain kgd1, stronger effect = lower value 1.01 | S. cerevisiae deletion strains, locus YIR030C, strain dcg1, stronger effect = lower value 1.01 | S. cerevisiae deletion strains, locus YJL095W, strain BCK1, stronger effect = lower value 0.998 | S. cerevisiae deletion strains, locus YJL134W, strain LCB3, stronger effect = lower value 1.01 | S. cerevisiae deletion strains, locus YJL168C, strain set2, stronger effect = lower value 1.01 | S. cerevisiae deletion strains, locus YJL187C, strain SWE1 (second series), stronger effect = lower value 1 | S. cerevisiae deletion strains, locus YJR043C, strain POL32, stronger effect = lower value 0.999 | S. cerevisiae deletion strains, locus YKL009W, strain mrt4, stronger effect = lower value 1.03 | S. cerevisiae deletion strains, locus YKL068W, stronger effect = lower value 1 | S. cerevisiae deletion strains, locus YKL085W, strain MDH1 (second series), stronger effect = lower value 1.01 | S. cerevisiae deletion strains, locus YKL085W, strain MDH1, stronger effect = lower value 1.01 | S. cerevisiae deletion strains, locus YKL190W, strain CNB1, stronger effect = lower value 1.01 | S. cerevisiae deletion strains, locus YKR001C, strain vps1, stronger effect = lower value 1.04 | S. cerevisiae deletion strains, locus YLR039C, strain RIC1, stronger effect = lower value 1.01 | S. cerevisiae deletion strains, locus YLR058C, strain SHM2, stronger effect = lower value 1.01 | S. cerevisiae deletion strains, locus YLR102C, strain apc9, stronger effect = lower value 1.02 | S. cerevisiae deletion strains, locus YLR262C, strain YPT6, stronger effect = lower value 0.973 | S. cerevisiae deletion strains, locus YLR268W, strain sec22, stronger effect = lower value 1.02 | S. cerevisiae deletion strains, locus YLR330W, strain CHS5, stronger effect = lower value 1.02 | S. cerevisiae deletion strains, locus YLR342W, strain FKS1 (second series), stronger effect = lower value 1.06 | S. cerevisiae deletion strains, locus YLR371W, strain rom2, stronger effect = lower value 1.01 | S. cerevisiae deletion strains, locus YLR418C, strain cdc73, stronger effect = lower value 1 | S. cerevisiae deletion strains, locus YML016C, strain PPZ1, stronger effect = lower value 1.01 | S. cerevisiae deletion strains, locus YML032C, strain rad52, stronger effect = lower value 1 | S. cerevisiae deletion strains, locus YML124C, strain tub3, stronger effect = lower value 1 | S. cerevisiae deletion strains, locus YMR078C, strain ctf18, stronger effect = lower value 1.02 | S. cerevisiae deletion strains, locus YMR223W, strain ubp8, stronger effect = lower value 1.01 | S. cerevisiae deletion strains, locus YMR263W, strain SAP30, stronger effect = lower value 1.01 | S. cerevisiae deletion strains, locus YMR307W, strain GAS1, stronger effect = lower value 1.02 | S. cerevisiae deletion strains, locus YNL067W, strain RPL9B, stronger effect = lower value 1 | S. cerevisiae deletion strains, locus YNL153C, strain GIM3, stronger effect = lower value 0.994 | S. cerevisiae deletion strains, locus YNL233W, strain BNI4, stronger effect = lower value 1.02 | S. cerevisiae deletion strains, locus YNL250W, strain rad50, stronger effect = lower value 1.01 | S. cerevisiae deletion strains, locus YNL271C, strain bni1, stronger effect = lower value 1 | S. cerevisiae deletion strains, locus YNL298W, strain CLA4, stronger effect = lower value 0.991 | S. cerevisiae deletion strains, locus YNL307C, strain MCK1, stronger effect = lower value 1.01 | S. cerevisiae deletion strains, locus YNL322C, strain KRE1, stronger effect = lower value 1.01 | S. cerevisiae deletion strains, locus YNR052C, strain pop2, stronger effect = lower value 1 | S. cerevisiae deletion strains, locus YOL006C, strain TOP1, stronger effect = lower value 1.11 | S. cerevisiae deletion strains, locus YOL012C, strain htz1 0.925 | S. cerevisiae deletion strains, locus YOL147C, strain pex11, stronger effect = lower value 1.01 | S. cerevisiae deletion strains, locus YOR061W, strain CKA2, stronger effect = lower value 1.02 | S. cerevisiae deletion strains, locus YOR069W, strain VPS5, stronger effect = lower value 1.02 | S. cerevisiae deletion strains, locus YOR136W, strain idh2, stronger effect = lower value 1 | S. cerevisiae deletion strains, locus YOR144C, strain elg1, stronger effect = lower value 0.998 | S. cerevisiae deletion strains, locus YOR184W, strain ser1, stronger effect = lower value 1.03 | S. cerevisiae deletion strains, locus YOR316C, strain cot1, stronger effect = lower value 1.03 | S. cerevisiae deletion strains, locus YPR119W, strain clb2, stronger effect = lower value 0.994 | S. cerevisiae deletion strains, locus YPR141C, strain kar3, stronger effect = lower value 1.01 | S. cerevisiae deletion strains, locus YPR163C, strain tif3, stronger effect = lower value 1.01 | S. cerevisiae deletion strains, locus YPR167C, strain met16, stronger effect = lower value 1.01 | S. cerevisiae deletion strains, strain wtn01, stronger effect = lower value 1.02 | S. cerevisiae strains, strain wild type, stronger effect = lower value 1.01
